Most compounds without a hit are left out; they make up all but 5.8% or so of the library.
ALOX12 inh – blocks human arachidonate 12S-lipoxygenase | P18054 | purified 12hLO, xylenol orange hydroperoxide absorbance | Potency, µM (top dose mostly 108 µM), inactives show top-dose activity change, negative = inhibition, actives largely listed as inhibitors | hit rate 1.1% among 580,000 | AID 1671190; also: % is scaled to controls: 0 for no effect and ±100 for the full control effect
Target sequence (P18054 whole entry, looked up): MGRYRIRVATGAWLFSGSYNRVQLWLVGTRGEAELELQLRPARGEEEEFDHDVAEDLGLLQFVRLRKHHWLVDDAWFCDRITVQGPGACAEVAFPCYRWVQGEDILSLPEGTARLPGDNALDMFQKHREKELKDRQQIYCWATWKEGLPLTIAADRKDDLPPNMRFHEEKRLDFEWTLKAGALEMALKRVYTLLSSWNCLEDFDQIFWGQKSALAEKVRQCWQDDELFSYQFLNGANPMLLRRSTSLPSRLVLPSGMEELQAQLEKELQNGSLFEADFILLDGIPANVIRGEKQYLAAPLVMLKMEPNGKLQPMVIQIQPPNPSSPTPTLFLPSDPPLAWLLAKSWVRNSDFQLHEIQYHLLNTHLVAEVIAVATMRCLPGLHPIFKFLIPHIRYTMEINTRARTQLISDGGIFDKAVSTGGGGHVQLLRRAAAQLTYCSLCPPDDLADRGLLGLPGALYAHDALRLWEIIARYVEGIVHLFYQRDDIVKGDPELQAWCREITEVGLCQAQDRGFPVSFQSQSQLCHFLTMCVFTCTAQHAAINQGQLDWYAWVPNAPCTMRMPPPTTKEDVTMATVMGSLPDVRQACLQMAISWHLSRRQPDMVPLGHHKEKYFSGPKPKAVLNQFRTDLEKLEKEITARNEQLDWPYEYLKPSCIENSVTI
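Purified human 12hLO at 150 nM in 25 mM Hepes, 0.01% Triton X-100, pH 7.0, preincubated 15 min at room temperature with compound. Reaction started with 40 uM arachidonic acid, 30 min at room temperature. Hydroperoxide measured by Fe-xylenol orange, 573/405 nm absorbance ratio.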
KB-V1 MDR tox – kills drug-selected multidrug resistant KB-V1 cells. KB-V1 MDR cells viability, CellTiter-Glo, 72 h. hit rate 3.4% among 400,000. Potency, µM (titrated, usually from 46.1 µM), actives largely listed as cytotoxic; also: % is scaled to controls: 0 for no effect and ±100 for the full control effect; nearly all actives have a fitted effect of over 60% in size
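Cytotoxicity toward P-gp-expressing KB-V1 cells was determined as loss of CellTiter-Glo luminescence after 72 h at 37 degrees C. Compounds were tested in quantitative HTS format across a concentration range, with curves fitted to normalized data.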
SW480 rerep – inducers of DNA re-replication in SW480 colon cancer cells. SW480 DNA re-replication, Hoechst DNA content imaging, 48 h. Potency, µM (top dose mostly 46.1 µM), for the others: at the top dose re-replication activation, most hits filed as activators. hit rate 1.8% among 340,000; also: % of control where 0% means no effect; nearly all actives have a fitted effect of over 55% in size
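Image-based DNA-content assay: after two days of treatment, nuclei were labelled with the DNA dye Hoechst and imaged, and hits were compounds raising the count of nuclei showing high fluorescence intensity.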
KB-3-1 tox – kills parental KB-3-1 adenocarcinoma cells; KB-3-1 viability, CellTiter-Glo ATP luminescence, 72 h; Potency, µM (doses to about 46.1 µM), usual class: cytotoxic; hit rate 1.4% among 400,000; also: % is scaled to controls: 0 for no effect and ±100 for the full control effect; nearly all actives have a fitted effect of over 60% in size
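Parental KB-3-1 viability, qHTS format: 72 h compound exposure, 37 °C; CellTiter-Glo; media-only wells and DMSO plates as controls; concentration-effect fits on corrected data.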
PINK1 modulator – PINK1 expression modulation | PINK1 immunofluorescence, high-content cytometry, 24 h | Potency, µM (titrated, usually from 76.6 µM), for the others: at the highest dose activation (PINK1 increase), usual class: activators | hit rate 0.2% among 410,000 | AID 624263; active = well fitted activation curve with a large enough effect; inconclusive = small, poorly fitted or top-dose-only effect; cell line not stated here; also: % of control where 0% means no effect; nearly all actives have a fitted effect of over 65% in size
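Readout is PINK1 immunofluorescence, quantified alongside mitochondrial, cell and nuclear markers by laser-scanning microplate cytometry. Cells from a stable line were exposed to compound titrations (5 concentrations) for 24 hours, with CCCP controls.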
MCF10A rereplic – induces DNA re-replication in MCF 10a normal breast cells; MCF 10A DNA re-replication, Hoechst nuclear intensity, 48 h; hit rate 2.9% among 350,000; Potency, µM (titrated, usually from 46.1 µM), inactives show at the top dose activity, positive = re-replication, hits mostly activators; also: % of control where 0% means no effect; nearly all actives have a fitted effect of over 50% in size
The depositor's hits bear a star; i = inactive; u = inconclusive; x = not tested or not shown; ! = not active in a repeat; [ ] = dose if it differs, or a comment. Unless noted, calls follow the shape of the dose curve; as a rule, active = well fitted curve in the direction sought with a large enough effect; inconclusive = small, poorly fitted or top-dose-only effect, or another doubt; inactive = no such curve, though single readings can be large; an effect the other way counts as inactive or inconclusive. Potency is read from the fitted curve at half-maximal effect.

SMILES | ALOX12 inh | KB-V1 MDR tox | SW480 rerep | KB-3-1 tox | PINK1 modulator | MCF10A rereplic
CC1=NN(C(=O)c2ccc(Cn3nc(C)c(Br)c3C)cc2)C(O)(C(F)(F)F)C1 (centres undefined) | 26% | i | -8% | i | 4% | -3%
Cc1noc(C)c1-c1nc(NCc2cccs2)c2ccccc2n1 | 28µM* | x | x | x | 3% | x
CCOc1ccc(CN(C(=O)c2oc3cc(C)ccc3c2C)C2CCS(=O)(=O)C2)cc1 (centres undefined) | -2% | u | 21µM* | u | 2%[38.3 µM] | 15µM*
Cc1noc(C)c1-c1nc(Nc2ccc(F)cc2)c2ccccc2n1 | 22µM* | x | x | x | 7% | x
COc1ccc(/C=N/OCC(=O)Nc2cc(C)on2)cc1OC | -15% | u | -4% | i | 2% | 8%
COc1ccccc1CC(=O)NCc1cccs1 | 7% | x | x | x | x | x
COc1cc(CNCc2ccccn2)ccc1OCC(=O)NC(C)(C)C | 1% | 21µM* | -7% | i | 1% | 0%
C=CCNC(=S)Nc1ccc(C)c(S(=O)(=O)N2CCCCC2)c1 | -21% | u | 2% | i | 0% | 3%
CCOCCOC(=O)c1[nH]c2c(c1C)C(=O)CC(c1ccccc1)C2 (centres undefined) | -3% | 1µM* | 0.52µM* | 0.92µM* | 1% | u
Cc1ccc(C(=O)Nc2cccc3cccnc23)cc1 | 29% | x | x | x | x | x
O=C(N/N=C/c1ccc([N+](=O)[O-])o1)c1cn2ccc3ccccc3c2n1 | 6% | i | 21µM* | i | 13% | u
COc1ccc(Br)cc1C1=CC(=O)C[C@H](c2ccc(F)cc2)C1 | -7% | 16µM* | x | i | 3% | x
CN1CCCc2cc(C=O)ccc21 | 7% | i | -4%[9.22 µM] | i | 1% | 1%
COc1ccc(/C=C/c2nc(-c3ccccc3O)n(-c3ccccc3)n2)cc1OC | 2% | i | x | i | 1% | x
COC(=O)c1sc(=S)sc1C(=O)OC | 45µM* | i | 1% | i | x | u
Cc1ccc(-n2ncc3c(NCCO)ncnc32)cc1Cl | u | 5.8µM* | x | i | 0% | x
Cc1ccc(NC(=S)NNC(=S)Nc2ccc(C)cc2C)cc1 | 35µM* | 4.6µM* | 26% | 1µM* | u | 21%
O=C(Cn1nc(-c2ccc(Br)cc2)ccc1=O)NCc1ccc2c(c1)OCO2 | -21% | x | x | x | x | x
O=C(CCn1ccn2nc3c(c2c1=O)CCCC3)NC1CCCCCC1 | 12% | x | x | x | x | x
Oc1ccc(Br)cc1-c1cc(-c2ccccc2Cl)[nH]n1 | -1% | u | 5.2µM* | u | 8% | 25%
CCN1C(=O)[C@H]2[C@@H](c3ccc(-c4ccc(F)cc4)c(OC)c3)N[C@@](C)(C(=O)OC)[C@H]2C1=O | 11µM* | i | -88% | i | 2% | -2%
CCn1c(=S)[nH]c2cc(S(=O)(=O)N3CCCCC3)ccc21 | -28% | 13µM* | -8% | i | x | -9%
Cc1ccccc1C(=O)N1CCN(c2ccc(NC(=O)CSc3ccc(Cl)cc3)cc2)CC1 | 4% | u | -4% | 18µM* | -1% | u
CCOC(=O)CSc1nc(-c2cccc(C)c2)nc2c1COC(C)(C)C2 | -2% | x | x | x | x | x
CC(C)c1ccc(-n2nc3ccc(N)cc3n2)cc1 | -21% | i | 23µM* | i | 17% | 23µM*
SMILES | ALOX12 inh | KB-V1 MDR tox | SW480 rerep | KB-3-1 tox | PINK1 modulator | MCF10A rereplic
Cc1cccc(CNc2cc(-c3ccoc3)ncn2)c1 | 18µM* | x | x | x | 3% | x
O=C1NCCCCCCN(Cc2ccncc2)[C@@H]2CN(S(=O)(=O)Cc3cccc(F)c3)CC[C@H]12 | 8% | x | x | x | x | x
Cc1ccc(C)c(S(=O)(=O)N2CCN(C(=O)C3CCN(c4ncnc5sc(C)c(C)c45)CC3)CC2)c1 | -14% | u | 21µM* | 23µM* | 1% | 21µM*
COc1ccc(C(=O)COc2nc(C)cc(C)c2C#N)cc1 | -25% | 13µM* | 20% | u | 0%[38.3 µM] | 20%
CCc1cccc(CC)c1NC(=O)CO/N=C/c1ccccc1O | -20% | x | x | x | x | x
COc1ccc(C(=O)N2CCN(Cc3cc(OC)ccc3OC)CC2)cc1 | u | i | -9% | i | 0% | -2%
O=C(Cn1cnc2c(cnn2-c2ccc(F)cc2)c1=O)NCc1ccco1 | 2% | 8.2µM* | u | 9.2µM* | 7% | 15µM*
COC(=O)c1sc(NC(=O)c2c(C)noc2C)nc1C | x | i | -8% | i | 1% | -32%
O=C(c1ccc(F)cc1)N1CCC2(CN[S+](=O)([O-])c3cccnc3O2)C1 (centres undefined) | 5%[6.33 µM] | x | x | x | x | x
CCN(CC)C(=O)c1cccc(-c2csc(C(C)(O)c3ccc(OC)cc3)n2)c1 (centres undefined) | 10% | u | x | 12µM* | 3% | x
N#Cc1ccc(CN2CCCc3cc(F)cc(F)c32)cc1 | -9% | x | x | x | x | x
CCN(CC(=O)Nc1ccc2c(c1)OCCO2)Cc1cc(=O)oc2c(C)c(C)ccc12 | -17% | 4.1µM* | 6% | i | 0% | -1%
COC1=CC(=O)C(O)=C(CCCCCCC/C=C/CCCCCCCC2=C(O)C(=O)C=C(OC)C2=O)C1=O | x | u | 5% | i | u | u
COCCN1C(=O)CCC2(CNC(=O)CCc3nc4ccccc4[nH]3)CCCC=C12 (centres undefined) | 49% | x | x | x | x | x
O=C(NCc1coc(-c2cccs2)n1)c1cc(Cl)ccc1Cl | 2% | x | x | x | x | x
Cc1ccc(C)c(N2CCN(C(=O)c3cc4c(C)nc5ccccc5c4o3)CC2)c1 | -6% | i | -9% | i | 4% | 21µM*
CCn1nccc1C(=O)N1CCC2(CC1)N(Cc1cccc(F)c1)C(=O)CS2=O (centres undefined) | 29% | x | x | x | x | x
CN1CCN(C2=C(NS(=O)(=O)c3cccs3)C(=O)c3ccccc3C2=O)CC1 | -13% | u | u | u | 2% | 0%
CN(C(=O)COC(=O)c1nc(Cl)c(Cl)c(Cl)c1Cl)C1CCS(=O)(=O)C1 (centres undefined) | -18% | u | u | u | -3% | 3.7µM*

Source: PubChem
